FBW7 act: FBW7 E3 ligase activators, primary screen, biochemical, AlphaScreen, human | normalized activity (activation), % at 26.1 µM | F-box/WD repeat-containing protein 7 (Homo sapiens), Q969H0 | AID 1259310, 2017 | actives 0.13% (n = 650,000) | AlphaScreen FBW7–phospho-cyclin E peptide binding, activator screen; in the data active means normalized activity above about 1.9%;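 further: purified mutant Fbw7 with reduced substrate affinity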
Target sequence (Q969H0 whole entry, looked up): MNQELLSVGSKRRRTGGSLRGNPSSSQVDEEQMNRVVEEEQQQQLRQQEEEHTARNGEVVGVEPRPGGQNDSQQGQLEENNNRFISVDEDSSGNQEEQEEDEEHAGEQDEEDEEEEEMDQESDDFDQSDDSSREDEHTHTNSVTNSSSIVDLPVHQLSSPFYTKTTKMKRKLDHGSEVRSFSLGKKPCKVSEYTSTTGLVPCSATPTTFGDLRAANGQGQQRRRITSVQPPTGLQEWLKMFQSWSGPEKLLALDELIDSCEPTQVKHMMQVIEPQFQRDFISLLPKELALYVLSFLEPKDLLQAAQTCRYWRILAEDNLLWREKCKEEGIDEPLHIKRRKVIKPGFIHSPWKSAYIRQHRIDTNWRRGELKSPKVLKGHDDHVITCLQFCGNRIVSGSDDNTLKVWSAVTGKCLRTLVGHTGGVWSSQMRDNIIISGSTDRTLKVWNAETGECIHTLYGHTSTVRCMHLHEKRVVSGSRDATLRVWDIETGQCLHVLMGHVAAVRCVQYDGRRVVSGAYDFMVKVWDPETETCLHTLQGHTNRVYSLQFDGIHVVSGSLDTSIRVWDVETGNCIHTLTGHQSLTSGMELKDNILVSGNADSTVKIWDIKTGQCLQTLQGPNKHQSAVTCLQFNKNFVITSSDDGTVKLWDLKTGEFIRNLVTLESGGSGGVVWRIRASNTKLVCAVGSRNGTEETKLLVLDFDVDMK
TEAD-YAP inh: TEAD-YAP interaction inhibition, primary screen, TEAD-YAP interaction inhibitor project, luminescence, HEK-TIYL cells | TEAD-Gal4/YAP UAS-luciferase luminescence | inhibition, % at 9.12 µM | actives 1.4% (n = 640,000); in the data active means inhibition above about 32%;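 further: 0% = median of test compound wells and 100% = reference inhibitor wells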
MITF inh: MITF inhibitors, primary screen, biochemical, AlphaScreen, human. Microphthalmia-associated transcription factor (Homo sapiens), O75030. AlphaScreen MITF homodimerization, bead proximity signal. inhibition, % at 2.6 µM. actives 0.91% (n = 650,000); in the data active means inhibition above about 50%;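 further: 0% = vehicle wells with protein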
GPR151 ag: activators of human GPR151, primary screen, cell-based, PathHunter beta-arrestin, luminescence | actives 1% (n = 650,000) | PathHunter beta-arrestin GPR151 cells | activation, % at 11.2 µM | G-protein coupled receptor 151 (Homo sapiens), Q8TDV0; in the data active means activation above about 4.9%;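 further: 0% = median of compound wells and 100% = cells with positive control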
GPR151 confirm: GPR151 activators, triplicate retest, confirmation, cell-based, PathHunter beta-arrestin, luminescence | shares compounds with GPR151 ag | GPR151 PathHunter beta-arrestin cells, 90 min; % of EA-reagent control over plate median | activation, % at 11.2 µM | 6,700 tested, under 10 active | AID 1508609, 2020;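 active means mean percent activation across replicates above the confirmation screen cutoff of 4.91%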
GPR119 ag: GPR119 activators in beta-arrestin cells, counter-screen for GPR151 activator project, cell-based, PathHunter beta-arrestin, luminescence, triplicate; shares compounds with GPR151 ag; 90 min; 0 = compound-well median, 100 = enzyme-acceptor control; activation, % at 11.2 µM; actives 0.3% (n = 6,700); AID 1508611, 2020;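 active means mean percent activation in the counterscreen above 29.09%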;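 further: counterscreen on off-target GPR119 to flag nonselective hits from the GPR151 activator screen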
Active calls of the source: *; . = no result given; ! = not active in a repeat. Shown are actives, neighbours in structure and some others; about 3.5% of the full set was active somewhere.

SMILES | FBW7 act | TEAD-YAP inh | MITF inh | GPR151 ag | GPR151 confirm | GPR119 ag
CCCN(CCC)C(=O)CSc1nc2n[nH]c(C)c2c(=N)n1-c1cccc(C)c1 | 0 | -20 | 16 | 0 | . | .
O=C(O)COc1ccccc1/C=N/NC(=O)Cc1ccc(Br)c2ccccc12 | 0 | 5 | 6 | 0 | . | .
CCc1cccc(NC(=O)/C=C/C(=O)O)c1 | 0 | -1 | -5 | 5.2* | 0 | -5
CCOC(=O)C1(C)NC(c2ccc(Cl)cc2)C2C(=O)N(C)C(=O)C21 (configuration not stated) | 0 | -2 | 5 | 0 | . | .
CC(C)NC(=O)C1CCCN(S(=O)(=O)c2cccs2)C1 (configuration not stated) | 0 | 2 | -7 | 0 | . | .
COc1ccccc1-c1csc(NC(=O)c2ccc(-c3ccccc3)cc2)n1 | 0 | -7 | 7 | 1 | . | .
Cc1cc(C(=O)N/N=C/c2ccccc2F)n[nH]1 | 0 | -45 | 5 | 9.8* | -1 | -9
COc1cc(OC)cc(C2C(C#N)=C(N)Oc3c2c(C)nn3-c2ccccc2)c1 (configuration not stated) | -1 | -1 | -7 | 0 | . | .
COc1ccc(OC)c(C2NC(C(=O)O)C3C(=O)N(c4cccc(C(=O)O)c4)C(=O)C23)c1 (configuration not stated) | 0 | 4 | -3 | 5.0* | 0 | 1
CC1(C)C2CC[C@]3(C)C(C(=O)C=C4[C@@H]5C[C@@](C)(C(=O)O)CC[C@]5(C)CC[C@]43C)[C@@]2(C)CC[C@@H]1OC(=O)CCC(=O)O (some centres not stated) | 0 | 0 | 10 | 5.2*! | 1 | 5
CCc1ccc(C(=O)Oc2ccc(Cl)cc2)cc1 | 0 | -11 | -12 | 0 | . | .
O=C(NC1CC1)c1ccc(-c2nc(NCCOc3ccccc3)c3ncn(-c4ccccc4)c3n2)cc1 | 0 | -2 | 4 | 2 | . | .
O=C(Nc1nnc(-c2ccncc2)o1)c1ccccc1Br | 0 | 2 | -6 | 3 | . | .
O/N=C/c1cn(-c2ccccc2)nc1-c1ccc(F)cc1 | 1 | -5 | 19 | 6.0* | -1 | -15
CCN(CC)C(=S)SCCC(=O)NC(=O)Nc1ccc(F)cc1 | -1 | 14 | 1 | 24* | -1 | -3
Cn1cc(CN2CCCC(CNS(=O)(=O)c3cccc4cccnc34)C2)cn1 (configuration not stated) | 0 | 1 | 5 | 8.1* | 0 | 1
CN(c1ccccc1)S(=O)(=O)c1ccc(C(=O)Nc2ccc(-c3nc4ccccc4[nH]3)cc2)cc1 | 1 | -6 | 7 | 1 | . | .
N#CCC(NC(=O)OCc1ccccc1)C(=O)O (configuration not stated) | 0 | -9 | 16 | 2 | . | .
COc1cc2nc(Nc3ccc4ncccc4c3)nc(Nc3ccc4c(c3)OCO4)c2cc1OC | 0 | 1 | 5 | 7.7* | 0 | -7
O=C(CCN1N=C(c2ccccc2)CCC1=O)NCc1ccc(Cl)cc1 | 0 | -7 | -3 | 0 | . | .
CCN(C(=O)C1CCCN1S(=O)(=O)c1cccc2nsnc12)c1cccc(C)c1 (configuration not stated) | 0 | 7 | 17 | 8.2* | -1 | 2
O=C(Nc1nc(-c2ccncc2)cs1)c1ccccc1I | 0 | -15 | -1 | 6.3* | 1 | 11
O=C(CN(C(=O)c1csnn1)c1ccc(F)cc1)NCc1ccccc1 | 0 | -2 | 8 | 5.6* | -1 | -6
CC/C(C)=C(\C#N)c1nc2ccccc2[nH]1 | 0 | -44 | -5 | 5.7* | 1 | 11
O=c1c(Nc2ccc(F)c(Cl)c2)c(-c2ccccc2)c1=O | 0 | -3 | 5 | 2 | . | .
SMILES | FBW7 act | TEAD-YAP inh | MITF inh | GPR151 ag | GPR151 confirm | GPR119 ag
O=C(c1ccco1)N1CCN(c2nccn3c(-c4cccc(F)c4)cnc23)CC1 | 0 | -16 | 3 | 1 | . | .
CCOc1ccc(/C=N/NC(=O)c2ccccn2)cc1OC | 0 | -43 | 14 | 6.8* | 0 | -3
c1ncc(-c2cnc(Nc3ccc(N4CCOCC4)cc3)c3nccn23)cn1 | 0 | 9 | 2 | 0 | . | .
O=C1CCCN1CCn1cnc2c(NCCOc3ccccc3)nc(N3CCc4ccccc4C3)nc21 | 0 | 10 | 0 | 15* | 2 | -8
CCc1ccc(C2(C)SC(NC(C)=O)=NN2C(C)=O)cc1 (configuration not stated) | 0 | -6 | 8 | 0 | . | .
CC(C)CCNC(=O)C1CCC(=O)N1C(C)C (configuration not stated) | 0 | -6 | 8 | 5.2* | 1 | 4
COc1ccccc1-n1cnc2cc(C(=O)NCc3ccccn3)ccc21 | 0 | -3 | -4 | -1 | . | .
COC(=O)COc1ccc2c(=O)c(Oc3cc(C)c(Cl)c(C)c3)coc2c1 | 0 | -5 | -2 | -1 | . | .
Nc1ncc(C2(c3ccccc3)CCCC2)s1 | 0 | 16 | 2 | 0 | . | .
COc1ccc(SC#N)c([N+](=O)[O-])c1 | 0 | 26 | 10 | 0 | . | .
Cc1nn(C)c(C)c1-c1ccc2nc(C(C)C)[nH]c(=O)c2c1 | 0 | 3 | -10 | 5.6* | -1 | 1
CCNC(=O)C1=C2c3ccccc3CC(C)(C)N2C(=O)C1=O | 0 | 0 | -3 | 6.1* | 0 | 10
CCC1C(=O)NCCN1Cc1ccc2c(c1)CN(Cc1cccc(C)n1)CCO2 (configuration not stated) | 0 | 0 | 7 | 5.4* | -1 | -11
Cc1cc(C)n(-c2cccc(CN(C)C(=O)Cn3nnnc3CN3CCC(C)CC3)c2)n1 | 0 | 4 | 2 | 5.7* | 0 | 4
Cc1ccc2nc(/C(C#N)=C/c3cc([N+](=O)[O-])ccc3O)[nH]c2c1 | 0 | -4 | 11 | 0 | . | .
O=C1CCC(C(=O)NCc2nnc3n2CCN(Cc2ccccc2C(F)(F)F)CC3)N1 (configuration not stated) | 0 | -3 | 1 | 9.8* | 0 | -4
CN1C(=O)/C(=C/c2ccccc2OS(C)(=O)=O)SC1=S | 0 | 9 | 16 | 5.7* | 0 | -11
Cc1ccc(-c2ccc3c(c2)CC(CNC(=O)CCc2ccco2)O3)nc1 (configuration not stated) | 0 | -45 | -1 | 6.4* | 1 | 13
CCCOC(=O)C1=C(C)NC2=C(C(=O)CC(c3ccc(OC)c(OC)c3)C2)C1c1ccc(Cl)cc1Cl (configuration not stated) | 0 | 4 | 12 | -1 | . | .
CC(C)Oc1ccc(NC(=O)/C=C/c2ccc(F)cc2)cc1 | 0 | -28 | 15 | 6.7* | 1 | -2
COc1cc(Br)c(Nc2nc(-c3c(C)nc4sccn34)cs2)c(Br)c1 | 0 | 8 | -15 | -1 | . | .
COC(=O)NCC12CC3CC(CC(C3)C1)C2 | 0 | 6 | 10 | 8.9* | 1 | -5
CC1=C(C(=O)CN2CCN(c3ccccc3)CC2)N2C=CC=CC2N1 (configuration not stated) | 0 | 7 | 5 | 9.2* | 1 | 7
CC(=O)Nc1ccc(SCCNCCO)cc1 | 0 | 5 | 29 | 0 | . | .

From PubChem BioAssay
